Reference: PubChem BioAssay (Tox21)
“And” between values parts separate entries of the source, which are not always exact repeats. Equal entries are not always repeated. Results filed as inconclusive are left out. Values without a mark were called inactive. The source made the active and inactive calls. The call rests on the fitted dose curve; in most records, active means well fitted curve in the direction sought with a large enough effect in the repeat runs; inconclusive means weak or mixed curves; inactive means no such curve, though single readings can be large; an effect the other way counts as inactive or inconclusive.

Each compound was assayed against Cytochrome P450 1A2 (Homo sapiens) (UniProt P05177) (assay: Cytochrome P450 Family 1 Subfamily A Member 2 (CYP1A2) small molecule antagonists: luciferase reporter qHTS assay (AID 1671199)). Settings: P450-Glo CYP1A2 enzyme, luciferin luminescence, 1 h; series mostly up to 53 µM; activity change, negative = inhibition: at the top concentration.
Method in brief: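 Luminescence readout (relative luminescence units) after luciferin detection reagent, 20 min RT. Preceded by 1 h room-temperature CYP1A2 reaction with NADPH regeneration solution following 10 min compound preincubation with enzyme and proluciferin substrate. Furafylline positive control.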
Further: nearly all actives have a fitted effect of over 50% in size.
On the % scale 0 is the no-effect control and ±100 the full control effect; potency means the concentration at half of the fitted maximal effect.

Sequence of Cytochrome P450 1A2 (Homo sapiens) (P05177 whole entry, looked up): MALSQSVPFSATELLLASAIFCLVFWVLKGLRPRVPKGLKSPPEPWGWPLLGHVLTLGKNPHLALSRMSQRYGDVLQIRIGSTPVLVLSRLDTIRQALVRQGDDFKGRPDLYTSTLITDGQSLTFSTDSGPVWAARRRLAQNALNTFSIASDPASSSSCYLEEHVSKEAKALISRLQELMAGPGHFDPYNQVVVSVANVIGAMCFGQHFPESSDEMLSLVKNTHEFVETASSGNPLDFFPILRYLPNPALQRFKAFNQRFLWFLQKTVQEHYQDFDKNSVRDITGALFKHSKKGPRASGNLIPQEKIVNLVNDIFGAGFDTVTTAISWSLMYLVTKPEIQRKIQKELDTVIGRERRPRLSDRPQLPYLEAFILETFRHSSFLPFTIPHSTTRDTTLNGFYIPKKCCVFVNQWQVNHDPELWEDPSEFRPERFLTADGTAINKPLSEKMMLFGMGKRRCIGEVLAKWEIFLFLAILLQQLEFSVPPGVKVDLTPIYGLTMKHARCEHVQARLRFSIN

Structure (SMILES)	activity change, negative = inhibition	Potency
Oc1c(I)cc(I)c2cccnc12	9.8%	
CCCCCCCCC(CCCCCC)C(=O)O (stereo not given)	-9.8% [at 115 µM]	
O=c1[nH]c2ccc(Cl)cc2o1		10 µM (active)
CCOC(=O)c1ccc(C#Cc2ccc3c(c2)C(C)(C)CCS3)nc1	-7.09%	
C=CCc1ccccc1OCC(O)CNC(C)C (stereo not given)		12.3 µM (active)
CC(C)Nc1cccnc1N1CCN(C(=O)c2cc3cc(NS(C)(=O)=O)ccc3[nH]2)CC1	-21.1%	
Oc1ccc(Cl)c2cccnc12	-7.95%	
NC1[C@H]2CN(c3nc4c(cc3F)c(=O)c(C(=O)O)cn4-c3ccc(F)cc3F)C[C@@H]12 (stereo not given in full)	-0.119%	
CN1C(C(=O)Nc2ccccn2)=C(O)c2sccc2S1(=O)=O	11.1%	
CC1CC(C)C(=O)C1=O (stereo not given)	-11% [at 115 µM]	
CC(=O)c1cc2ccccc2s1		6.92 µM (active)
CC(CC1c2ccccc2CCc2ccccc21)CN(C)C (stereo not given)	3.69%	
Cc1cc2c(OCC(CNC(C)(C)C)OC(=O)c3ccccc3)cccc2[nH]1 (stereo not given)	-6.66%	
CN1CCCN=C1COC(=O)C(O)(c1ccccc1)C1CCCCC1 (stereo not given)	-23.2%	
OCCOCC#CCOCCO	-17.7% [at 115 µM]	
c1ccc2c(c1)CCc1ccccc1N2		7.13 µM (active) and 5.49 µM (active)
CC(C)(C)CC(=O)OCC(=O)[C@@]1(O)CC[C@H]2[C@@H]3CCC4=CC(=O)C=C[C@]4(C)[C@H]3[C@@H](O)C[C@@]21C	13.9%	
CC(=O)NC1(c2cccc(F)c2)CCN(CC[C@@]2(c3ccc(Cl)c(Cl)c3)CN(c3ccccc3)C(=O)CO2)CC1	-18% [at 115 µM]	
O=C(O)c1cccc(-c2noc(-c3ccccc3F)n2)c1		4.56 µM (active)

Structure (SMILES)	activity change, negative = inhibition	Potency
CCCCC(CC)COP(=O)(O)O (stereo not given)	5.01% [at 115 µM]	
N#CCc1ccc(Cl)cc1Cl		22.4 µM (active)
CCCCCCCCCCCCCCN(CCO)CCO		17.8 µM (active)
C[C@@H](O[C@H]1OCCN(Cc2n[nH]c(=O)[nH]2)[C@H]1c1ccc(F)cc1)c1cc(C(F)(F)F)cc(C(F)(F)F)c1	-5.98%	
c1cc(N(CC2CO2)CC2CO2)ccc1Cc1ccc(N(CC2CO2)CC2CO2)cc1 (stereo not given)	-19.9% [at 115 µM]	
NCCNCCO	-28.5% [at 115 µM]	
CC(C)=CC(=O)C=C(C)C		28.1 µM (active)
CC(C)=CCC/C(C)=C/CC/C(C)=C/CCC(=O)OC/C=C(\C)CCC=C(C)C	-5.91%	
O=[N+]([O-])c1ccc(O/N=C/c2cc(Br)c(O)c(Br)c2)c([N+](=O)[O-])c1	-13.1% [at 115 µM]	
O=c1cc(-c2ccccc2)oc2ccc3ccccc3c12		5.64 µM (active)
CCCCN(CCN(CCCC)C(=O)N1CCOCC1)C(=O)N1CCOCC1	5.48%	
O=C(/C=C/c1ccccc1)OCCc1ccccc1		6.33 µM (active)
CC[C@]1(O)C[C@H]2CN(CCc3c([nH]c4ccccc34)[C@@](C(=O)OC)(c3cc4c(cc3OC)N(C=O)[C@H]3[C@@](O)(C(=O)OC)[C@H](OC(C)=O)[C@]5(CC)C=CCN6CC[C@]43[C@@H]65)C2)C1	-18.6%	
COc1ccc(OC(=O)N(CC(=O)O)Cc2ccc(OCCc3nc(-c4ccccc4)oc3C)cc2)cc1		17.4 µM (active)
CCC(OCCCOC)OC(C)=O (stereo not given)		36.4 µM (active)
CCCCCC#CC(=O)OC	-5.15% [at 115 µM]	
C[C@@H](O)[C@H]1C(=O)N2C(C(=O)O)=C([C@H]3CCCO3)S[C@H]12	-20.4%	
C=C1C[C@@]23CC[C@H]4[C@@](C)(CCC[C@@]4(C)C(=O)O[C@@H]4O[C@H](CO)[C@@H](O)[C@H](O)[C@H]4O)[C@@H]2CC[C@]1(O[C@@H]1O[C@H](CO)[C@@H](O)[C@H](O[C@@H]2O[C@H](CO)[C@@H](O)[C@H](O)[C@H]2O)[C@H]1O[C@@H]1O[C@H](CO)[C@@H](O)[C@H](O)[C@H]1O)C3	-12.8% [at 115 µM]	

These compounds were tested against Voltage-gated inwardly rectifying potassium channel KCNH2 (Homo sapiens) (UniProt Q12809) (assay: Human Ether-a-go-go-Related Gene (hERG) channel small molecule antagonists: fluorescence cell-based qHTS assay (AID 1671200;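 on activity change, negative = inhibition: hERG-expressing U2OS cells given a thallium stimulus after FluxOR II dye loading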)). Settings: hERG-U2OS cells, FluxOR thallium flux fluorescence; series mostly up to 76.8 µM; activity change, negative = inhibition: at the top concentration.
Method in brief: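 hERG-U2OS cells plated overnight at 37 C, loaded with FluxOR II dye 1 h at RT in dark; after 10 min, thallium stimulus added. Fluorescence (480/540 nm) read kinetically for 2 min at 1 s intervals.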

Sequence of Voltage-gated inwardly rectifying potassium channel KCNH2 (Homo sapiens) (Q12809 whole entry, looked up): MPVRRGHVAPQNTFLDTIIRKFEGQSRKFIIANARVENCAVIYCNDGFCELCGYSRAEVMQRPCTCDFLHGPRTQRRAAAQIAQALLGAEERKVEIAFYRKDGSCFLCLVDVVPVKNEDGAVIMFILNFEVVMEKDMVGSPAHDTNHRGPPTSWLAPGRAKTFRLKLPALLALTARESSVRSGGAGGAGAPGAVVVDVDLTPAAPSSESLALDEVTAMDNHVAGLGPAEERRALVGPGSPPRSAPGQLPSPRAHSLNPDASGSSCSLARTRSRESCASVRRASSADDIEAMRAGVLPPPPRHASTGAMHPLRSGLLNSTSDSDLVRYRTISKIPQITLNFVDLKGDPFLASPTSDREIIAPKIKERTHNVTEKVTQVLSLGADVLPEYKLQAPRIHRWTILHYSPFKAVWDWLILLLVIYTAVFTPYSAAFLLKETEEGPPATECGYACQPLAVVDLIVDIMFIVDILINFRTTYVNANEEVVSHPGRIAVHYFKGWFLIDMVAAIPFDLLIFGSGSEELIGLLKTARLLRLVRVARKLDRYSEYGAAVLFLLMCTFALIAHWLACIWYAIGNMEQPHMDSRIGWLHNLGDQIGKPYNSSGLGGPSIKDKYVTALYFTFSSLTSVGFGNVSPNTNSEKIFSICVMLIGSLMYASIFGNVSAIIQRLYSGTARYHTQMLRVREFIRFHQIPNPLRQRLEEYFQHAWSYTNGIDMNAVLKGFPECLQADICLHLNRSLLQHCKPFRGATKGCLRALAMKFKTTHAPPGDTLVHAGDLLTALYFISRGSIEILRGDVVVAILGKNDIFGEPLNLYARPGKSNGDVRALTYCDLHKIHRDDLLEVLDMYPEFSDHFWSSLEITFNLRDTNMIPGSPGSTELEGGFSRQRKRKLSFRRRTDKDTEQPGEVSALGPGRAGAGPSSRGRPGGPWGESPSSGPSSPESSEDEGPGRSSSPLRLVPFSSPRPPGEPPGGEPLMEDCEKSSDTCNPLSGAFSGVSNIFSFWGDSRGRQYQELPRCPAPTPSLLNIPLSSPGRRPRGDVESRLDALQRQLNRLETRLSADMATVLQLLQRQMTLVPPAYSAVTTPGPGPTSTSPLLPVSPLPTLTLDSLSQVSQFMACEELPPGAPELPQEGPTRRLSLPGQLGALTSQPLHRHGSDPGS

Structure (SMILES)	activity change, negative = inhibition	Potency
Oc1c(I)cc(I)c2cccnc12	2.53% [at 35.3 µM]	
CCCCCCCCC(CCCCCC)C(=O)O (stereo not given)	-4.96%	
O=c1[nH]c2ccc(Cl)cc2o1	1.01%	
C=CCc1ccccc1OCC(O)CNC(C)C (stereo not given)	-12.3% [at 35.3 µM]	
CC(C)Nc1cccnc1N1CCN(C(=O)c2cc3cc(NS(C)(=O)=O)ccc3[nH]2)CC1		9.52 µM (active)
Oc1ccc(Cl)c2cccnc12	1.09% [at 35.3 µM]	
NC1[C@H]2CN(c3nc4c(cc3F)c(=O)c(C(=O)O)cn4-c3ccc(F)cc3F)C[C@@H]12 (stereo not given in full)	0.427% [at 35.3 µM]	
CN1C(C(=O)Nc2ccccn2)=C(O)c2sccc2S1(=O)=O	1.27% [at 35.3 µM]	
CC1CC(C)C(=O)C1=O (stereo not given)	8.3%	
CC(=O)c1cc2ccccc2s1	3.23% [at 35.3 µM]	
CN1CCCN=C1COC(=O)C(O)(c1ccccc1)C1CCCCC1 (stereo not given)		4.77 µM (active)
OCCOCC#CCOCCO	5.5%	
c1ccc2c(c1)CCc1ccccc1N2	-21.1%	
CC(C)(C)CC(=O)OCC(=O)[C@@]1(O)CC[C@H]2[C@@H]3CCC4=CC(=O)C=C[C@]4(C)[C@H]3[C@@H](O)C[C@@]21C	-11.4% [at 35.3 µM]	
CC(=O)NC1(c2cccc(F)c2)CCN(CC[C@@]2(c3ccc(Cl)c(Cl)c3)CN(c3ccccc3)C(=O)CO2)CC1		13.8 µM (active)
O=C(O)c1cccc(-c2noc(-c3ccccc3F)n2)c1	-0.157% [at 35.3 µM]	
CCCCC(CC)COP(=O)(O)O (stereo not given)	-1.71%	

Structure (SMILES)	activity change, negative = inhibition	Potency
N#CCc1ccc(Cl)cc1Cl	3.03%	
C[C@@H](O[C@H]1OCCN(Cc2n[nH]c(=O)[nH]2)[C@H]1c1ccc(F)cc1)c1cc(C(F)(F)F)cc(C(F)(F)F)c1		8.49 µM (active)
c1cc(N(CC2CO2)CC2CO2)ccc1Cc1ccc(N(CC2CO2)CC2CO2)cc1 (stereo not given)	-21.2%	
NCCNCCO	2.71%	
CC(C)=CC(=O)C=C(C)C	0.913%	
CC(C)=CCC/C(C)=C/CC/C(C)=C/CCC(=O)OC/C=C(\C)CCC=C(C)C	2.44% [at 35.3 µM]	
O=[N+]([O-])c1ccc(O/N=C/c2cc(Br)c(O)c(Br)c2)c([N+](=O)[O-])c1	8.49%	
O=c1cc(-c2ccccc2)oc2ccc3ccccc3c12	-8.59%	
CCCCN(CCN(CCCC)C(=O)N1CCOCC1)C(=O)N1CCOCC1	-0.0631% [at 35.3 µM]	
O=C(/C=C/c1ccccc1)OCCc1ccccc1		49 µM (active)
CC[C@]1(O)C[C@H]2CN(CCc3c([nH]c4ccccc34)[C@@](C(=O)OC)(c3cc4c(cc3OC)N(C=O)[C@H]3[C@@](O)(C(=O)OC)[C@H](OC(C)=O)[C@]5(CC)C=CCN6CC[C@]43[C@@H]65)C2)C1	-9.53% [at 35.3 µM]	
COc1ccc(OC(=O)N(CC(=O)O)Cc2ccc(OCCc3nc(-c4ccccc4)oc3C)cc2)cc1	-15.4% [at 35.3 µM]	
CCC(OCCCOC)OC(C)=O (stereo not given)	0.259%	
CCCCCC#CC(=O)OC	0.516%	
C[C@@H](O)[C@H]1C(=O)N2C(C(=O)O)=C([C@H]3CCCO3)S[C@H]12	1.69% [at 35.3 µM]	
C=C1C[C@@]23CC[C@H]4[C@@](C)(CCC[C@@]4(C)C(=O)O[C@@H]4O[C@H](CO)[C@@H](O)[C@H](O)[C@H]4O)[C@@H]2CC[C@]1(O[C@@H]1O[C@H](CO)[C@@H](O)[C@H](O[C@@H]2O[C@H](CO)[C@@H](O)[C@H](O)[C@H]2O)[C@H]1O[C@@H]1O[C@H](CO)[C@@H](O)[C@H](O)[C@H]1O)C3	-2.01%	
